{"source": "the supplement of paper PMC10681739"}
{"biological_target": "T1, ETS1 (UniProt P14921)", "T1 sequence": "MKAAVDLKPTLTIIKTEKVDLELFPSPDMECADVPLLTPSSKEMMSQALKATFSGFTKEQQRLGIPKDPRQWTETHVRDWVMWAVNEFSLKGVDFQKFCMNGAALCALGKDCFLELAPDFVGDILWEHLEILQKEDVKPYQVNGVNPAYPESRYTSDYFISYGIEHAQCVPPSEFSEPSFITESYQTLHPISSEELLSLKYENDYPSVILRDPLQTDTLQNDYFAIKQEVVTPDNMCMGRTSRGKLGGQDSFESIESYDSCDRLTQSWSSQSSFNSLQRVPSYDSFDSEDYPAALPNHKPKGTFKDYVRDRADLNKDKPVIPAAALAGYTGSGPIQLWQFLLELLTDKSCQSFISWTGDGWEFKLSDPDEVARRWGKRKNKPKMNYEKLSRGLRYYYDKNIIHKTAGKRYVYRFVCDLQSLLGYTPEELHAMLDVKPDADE", "test": "ETS1 binding intensity (PBM fluorescence), ETS1 alone (arbitrary fluorescence units); higher = stronger binding", "settings": "ETS1 concentration 1 nM; RUNX1 concentration 0 nM", "method": "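Cooperative genomic-context PBM: 36-bp genomic probes with neighbouring ETS1 and RUNX1 sites, double-stranded on Agilent 4x180k arrays. Full-length recombinant human ETS1 (1 nM) was incubated alone or with RUNX1 (25 nM) and detected with anti-ETS1 antibody plus Alexa488 secondary. Value is the median fluorescence intensity over 4 replicate spots; the ETS1+RUNX1 data were normalised to the ETS1-only data using probes without RUNX1 sites. The 36-bp variable region sits on the array probe with constant linker/primer flanks that are not printed.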"}
{"sequence": "GGATGGCGGAAGAGGCGGCTGAGGCCGCAGGACGTG", "ETS1 binding intensity": 4630}
{"sequence": "TTGATTGGAGCAGGATGTGGTCAGAACAGTATGCAG", "ETS1 binding intensity": 3190}
{"sequence": "CTTTGCTGCCGCCTTCCTGTGCGGGGCCGTGGCGGC", "ETS1 binding intensity": 493}
{"sequence": "CATGACGAAGGGGAAGGATGTGGTTTGAGGGCAGCA", "ETS1 binding intensity": 774}
{"sequence": "CTTGTTATCCTTCCGGAGGCGGTAACTCATGAGAGA", "ETS1 binding intensity": 497}
{"sequence": "CCAGACCCGGCGGAACTACCGTGCCCACAAGGCAGC", "ETS1 binding intensity": 396}
{"sequence": "TCTGGCTTCCTGTCTTAATAGGGCTTTGTGGTGTGC", "ETS1 binding intensity": 762}
{"sequence": "CCAGAGCAGGATGTTCTGCTGTGGCTAGATAAGCCC", "ETS1 binding intensity": 907}
{"sequence": "AGACCCGGACCGGAACCTTGGCGCGGTGACGCTAGT", "ETS1 binding intensity": 1050}
{"sequence": "GGGGCAGGAAACAGCGTCCTGCGCGGGTAGCCCCTG", "ETS1 binding intensity": 775}
{"sequence": "AAACTACACCTCAGAGGATGTGGTTCCTTCTCTCAT", "ETS1 binding intensity": 1130}
{"sequence": "TGGCAGGATGCCGTTAAATATGTAACCACATGTCTC", "ETS1 binding intensity": 500}
{"sequence": "AGGCGCCGGAAAAACTACATCTCCCACAATCCTCGG", "ETS1 binding intensity": 484}
{"sequence": "CACCGCCGGAGTCCCGGATGTGGTTGCTAGGGCAGC", "ETS1 binding intensity": 5070}
{"sequence": "CCCACTTCCTGTCTGCTTCCCTCCACCGCTCAGACC", "ETS1 binding intensity": 2890}
{"sequence": "CTCACAACTCGCGTCCGGCGGAGACCACAATTCCCG", "ETS1 binding intensity": 412}
{"sequence": "GGCTTCCGGCGGGGTACCCTCCTCTGTGGGCGGGGC", "ETS1 binding intensity": 563}
{"sequence": "CCGGGCTGCGGAAGGCGGGAATTCTGCGGTTCGCGG", "ETS1 binding intensity": 405}
{"sequence": "TGACATCCTCTGAGGCAGCAAGCTGCGGTGAAGTCT", "ETS1 binding intensity": 400}
{"sequence": "CCTGTCCGGAAGTCCTGAGAGGGAATCGCCCGCAAA", "ETS1 binding intensity": 2300}
{"sequence": "ACAGGAAGTCAGCTGAGTACCGAGCAAGCCGCATGC", "ETS1 binding intensity": 1770}
{"sequence": "AGGTGGGAGGAAGTTCCTACCCCGGCGCGGTGTGCA", "ETS1 binding intensity": 625}
{"sequence": "GCTGTCCGTTTCCGAGATGTTAATGCGGGATCTTGC", "ETS1 binding intensity": 473}
{"sequence": "TGCGACGGAAGCAGGAACTTGCTAACCACAAAACCC", "ETS1 binding intensity": 1350}
{"sequence": "TTTCCTACAGAAGGATGTGGTTGGTGGGTTTGGTTT", "ETS1 binding intensity": 619}
{"sequence": "TACATAGGCGGAAGTGGCCTGCGGGCGCCGGAGTTG", "ETS1 binding intensity": 3980}
{"sequence": "CAGATCCGGCGTGGACGAAGCTCGGGAACCACAACA", "ETS1 binding intensity": 353}
{"sequence": "AGGCTTCCTGTTTTATCTCGTGTGTGTGGTGCACCA", "ETS1 binding intensity": 547}
{"sequence": "GTGCTCCTCGCTTCCTCCGCGGTCTTCCGAGCGGTC", "ETS1 binding intensity": 465}
{"sequence": "TATCACATCCTGCCGGACAAAAAGGCCAAACCACCT", "ETS1 binding intensity": 536}
{"sequence": "GCCATCCGCAGGACTCCGCGTTCTCGCGGTAAGTGG", "ETS1 binding intensity": 384}
{"sequence": "CCGGGTAGGATCCGGTTGCCTTTCTGCGGTGGAGGA", "ETS1 binding intensity": 410}
{"sequence": "GCCGCTGGGTAGGCGGAAGTAGCCGCAGGCATGGCA", "ETS1 binding intensity": 5590}
{"sequence": "GGTCTGGAGGATGTTTGCAGCTGCTGTGGGTGGTGG", "ETS1 binding intensity": 586}
{"sequence": "TTACACCCAAGGGATGTTGTTTGTGGGGGGCGGGGT", "ETS1 binding intensity": 445}
{"sequence": "ATCACAAGCAGAGGATGTGGTTAGTGTTTCGTTCCA", "ETS1 binding intensity": 804}
{"sequence": "CTGGGGCTGAGGGAGGGATGTGGTGGGGCCCAGGCT", "ETS1 binding intensity": 411}
{"sequence": "GAACTGAAGAAGGCAGGAAGCCACAGGCTCCTGGGT", "ETS1 binding intensity": 1730}
{"sequence": "TGCTCAAATGCAGGATGTGGTCTGAGAGTTTCTCCT", "ETS1 binding intensity": 1910}
{"sequence": "GCCCTGACCCACATCCTGCCGCAGCCTGCTTGTCCT", "ETS1 binding intensity": 979}
